# Measured values published in PubChem BioAssay (NCI).
# Where “and” joins values, the source holds several entries; their conditions need not be identical. Equal entries are not always repeated. About 83,000 compounds went through this panel and 20% of them were active in at least one assay; those are over-represented in the sample as a whole.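 The test compound was applied at a single concentration to cells in 96-well plates for 48 hours, and percent growth was recorded.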 Values without a mark were called inactive. Calls of active or inactive are those of the source. Rule for the calls: active = growth percent below 10; inactive = the rest.
# Assays:
# Test in all cases: NCI-60 one-dose screen, 48 h (100 = growth as untreated, 0 = no growth, -100 = all killed)
# Details in all cases: 10 µM unless noted
# NCI-H23 lung = system: NCI-H23 lung
# NCI-H226 lung = system: NCI-H226 lung
# NCI-H322M lung = system: NCI-H322M lung
# HOP-62 NSCLC = system: HOP-62 NSCLC
# NCI-H460 lung = system: NCI-H460 lung
# HOP-92 NSCLC = system: HOP-92 NSCLC
# NCI-H522 lung = system: NCI-H522 lung
# A549/ATCC NSCLC = system: A549/ATCC NSCLC
# 786-0 renal = system: 786-0 renal
# COLO 205 colon = system: COLO 205 colon
Structure (SMILES),growth (NCI-H23 lung),growth (NCI-H226 lung),growth (NCI-H322M lung),growth (HOP-62 NSCLC),growth (NCI-H460 lung),growth (HOP-92 NSCLC),growth (NCI-H522 lung),growth (A549/ATCC NSCLC),growth (786-0 renal),growth (COLO 205 colon)
COc1cccc(NC(=O)c2ccc(NC(=O)CCl)s2)c1,11.9%,61.5%,101%,64.2%,12.1%,85.9%,-79.7% (active),39.7%,-86.8% (active),40.2%
CN(C)CCOc1ccc(C(=O)C2[C@H](c3ccc(Cl)cc3)[C@@H](c3ccccc3)NC23C(=O)Nc2ccc(Cl)cc23)cc1 (stereo not given in full),-93.2% (active),-82.3% (active),-91.1% (active),-82.6% (active),-87.4% (active),-89.9% (active),-91.7% (active),-77.9% (active),-94% (active),-76.9% (active)
Cc1ccc2nc(NC(=O)Nc3cccc(Cl)c3)sc2c1,93.8%,96.4%,93.7%,111%,99.1%,119%,94%,106%,107%,117%
CN1CCN(C(=O)Oc2cc3c(c4ccccc24)[C@H](CCl)CN3C(=O)c2cc3cc(OCCCN4CCC4)ccc3[nH]2)[C@@H]2CSSC[C@H]21,-72% (active),-22.4% (active),2.48% (active),-40.4% (active),-35.7% (active),-10% (active),-51.7% (active),-2.8% (active),-89.1% (active),-65.5% (active)
CCOC(=O)/C(F)=C/C1CC1CCc1ccc(OCC)cc1 (stereo not given),87.3%,86.8%,82.5%,124%,59.2%,91.7%,97.5%,50.5%,105%,41.8%
CN(C)c1nc(NCCNS(=O)(=O)c2ccc(C3=Nc4c(N)nc(N)nc4NC(c4ccc(Cl)cc4)C3)cc2)nc(N2CCOCC2)n1 (stereo not given),69.2%,58.6%,69.3%,57.1%,59.1%,-10.8% (active),65.3%,63.4%,40.7%,66.5%
Cn1cc(-c2cc3nc(-c4cn(C)c5ncccc45)cc(N)n3n2)c2cc(F)ccc21,21.2%,3.92% (active),52.1%,-14.7% (active),37.6%,-0.741% (active),22.7%,19.6%,17.6%,47.1%
Cc1ccc(C2CC(c3ccc(S(=O)(=O)NCCNc4nc(N(C)C)nc(N5CCOCC5)n4)cc3)=Nc3c(N)nc(N)nc3N2)cc1 (stereo not given),72%,63.8%,77.3%,63.9%,53.6%,-9.13% (active),80.1%,62.2%,32.8%,72.3%
Cn1cc(-c2cc(N)n3nc(-c4c[nH]c5ccc(Cl)cc45)cc3n2)c2cc(Br)cnc21,-58.6% (active),-12.5% (active),32.3%,-22.4% (active),-58% (active),-76.8% (active),-71% (active),-64.9% (active),-93.7% (active),-91.6% (active)
Cc1nn(-c2ccccc2)c2nc(C)n(C(=O)N/N=C/c3ccccc3)c(=O)c12,99.7%,87.5%,103%,102%,106%,99.4%,97.9%,101%,97.1%,118%
CC1=C(C)C(=O)C(N2CCSCC2)=CC1=O,93.9%,88.7%,96.9%,99.1%,105%,89.5%,94.3%,99.3%,99.4%,121%
Cc1ccc2nc(SCc3ccccc3F)n(-c3ccccc3)c(=O)c2c1,93.9%,96.7%,97.1%,95%,105%,82.1%,87.8%,85.8%,94.9%,116%
Cc1cccc(/C=C/c2ccc(NC(=S)NCCCCN(C)C)cc2)c1,-99.7% (active),-72.1% (active),-91.1% (active),-67.4% (active),-85.5% (active),-57.2% (active),-73.7% (active),-57.9% (active),-57.4% (active),-69.5% (active)
Nc1cccc(-n2c(COc3ccc(I)cc3)nc3ccccc32)c1,75.6% and 99.5%,57.2% and 109%,94.4% and 96.2%,86.9% and 103%,86.2% and 108%,63.3% and 113%,81.5% and 107%,104%,106% and 102%,81.4% and 109%
N#Cc1c(-c2ccc(F)cc2)nc(SCc2ccccc2)nc1N1CCNCC1,-90.5% (active),-58.8% (active),-53.7% (active),-78.8% (active),-85.5% (active),-92.2% (active),-81.6% (active),-90.9% (active),-94% (active),-66% (active)
O=C(Nc1ccc(S(=O)(=O)N2CCCCC2)cc1)C(Cl)Cl,103%,127%,114%,108%,108%,116%,98.4%,104%,98.9%,120%
O=C1Nc2ccc(F)cc2/C1=C/C(=O)c1cc2ccccc2oc1=O,96.1%,86%,104%,97.3%,104%,94.7%,-7.22% (active),108%,112%,105%
CN1C(=O)C2(C(C#N)=C(c3ccc(Cl)cc3)Nc3c2c(-c2ccccc2)nn3-c2ccccc2)c2ccccc21 (stereo not given),80%,69.3%,87.5%,44.5%,92.4%,75.1%,85.8%,89.7%,97.2%,85.9%
COc1ccc2[nH]cc(-c3cc(N)n4nc(-c5c[nH]c6ccccc56)cc4n3)c2c1,-12.1% (active),74.5%,18.3%,-45.2% (active),-22.8% (active),-1.68% (active),-65.3% (active),1.46% (active),-88.3% (active),-82.5% (active)
O=C1Nc2cc(-c3ccc(NS(=O)(=O)c4ccc(F)c(Cl)c4)cc3)ccc2/C1=C/c1ccc[nH]1,-25.5% (active),37%,26.4%,27.2%,-10.6% (active),37.2%,6.92% (active),3.71% (active),35.6%,35.4%
O=C(NN1C(=O)/C(=C/C=C/c2ccc([N+](=O)[O-])o2)SC1=S)c1ccncc1,-88.8% (active),-52.7% (active),-16.3% (active),-97.5% (active),-53.6% (active),-85.1% (active),-83.8% (active),-34.7% (active),-79.9% (active),-96.9% (active)
N/C(=N\c1nc2ccccc2s1)NC(=O)Nc1ccccc1[N+](=O)[O-],14.3%,29.1%,39.9%,30.1%,11.1%,-5.71% (active),-50.1% (active),16.8%,11%,-72% (active)
CCCCN1C(=O)/C(=C\C(=O)c2cc3ccccc3oc2=O)c2ccccc21,79%,88.5%,99.4%,92.3%,86.4%,63.7%,-19.9% (active),106%,75%,-20.5% (active)
O=C(Nc1ccc(F)cc1)Nc1nc2ccc([N+](=O)[O-])cc2s1,-11.8% (active),1.42% (active),7.52% (active),-0.8% (active),-3.01% (active),-3.56% (active),-23.7% (active),6.83% (active),1.6% (active),-77.5% (active)
